# Test results: PubChem BioAssay (Tox21)
# Values joined by “and” are separate entries in the source; they are usually repeats but may differ in a detail not shown here. Equal values may be shown once. Results filed as inconclusive are left out. Active and inactive are the calls of the source. The call rests on the fitted dose curve; in most records, active means well fitted cell-killing curve with a large enough effect in the repeat runs; inconclusive means weak or mixed curves; inactive means no such curve, though single readings can be large or run the other way.
# Assay: qHTS assay for identifying genotoxic compounds that show differential cytotoxicity against isogenic chicken DT40 cell lines with known DNA damage response pathways - Rad54/Ku70 mutant cell line (AID 743015); further: nearly all actives have a fitted effect of over 60% in size
# Details: DT40 Rad54/Ku70 mutant viability, CellTiter-Glo, 40 h; series mostly up to 66.8 µM; activity change, negative = cytotoxicity: at the top concentration
# On the % scale 0 is the no-effect control and ±100 the full control effect; potency means the concentration at half of the fitted maximal effect.
Structure (SMILES),Potency,"activity change, negative = cytotoxicity"
C=CC(=O)Nc1cc2c(Nc3ccc(F)c(Cl)c3)ncnc2cc1OCCCN1CCOCC1,5.96 µM (active),
O=S(=O)(O)c1ccccc1/C=C/c1ccc(-c2ccc(/C=C/c3ccccc3S(=O)(=O)O)cc2)cc1,,0.024% (inactive)
CCc1ccc(Br)cc1,,-1.24% [at 95.1 µM] (inactive)
CCCCC(CC)COC(=O)CCCCC(=O)OCc1ccccc1 (stereo not given),,1.97% (inactive)
CN1CCN2c3ccccc3Cc3ccccc3C2C1 (stereo not given),21.1 µM (active),
O=[N+]([O-])c1ccc(O)cc1C(F)(F)F,21.7 µM (active),
CCN(CC)C(=O)c1cc(S(=O)(=O)Cc2ccccc2)c(N2CCC(c3ccccc3)CC2)cc1N(CC)CCN(C)C,10.6 µM (active) and 17 µM (active),
Oc1ccccc1O,12.3 µM (active) and 27.3 µM (active),
CCCCCC/C=C\CCCCCCCC(=O)O,,-0.194% (inactive)
C=CC(=O)OCCOC(=O)C=C,10.9 µM (active),
NC(=O)c1cccc([N+](=O)[O-])c1,,11.3% (inactive)
Oc1c(I)cc(Cl)c2cccnc12,16.8 µM (active) and 19.3 µM (active),
Cc1cccc2cccnc12,,1.64% (inactive)
c1ccsc1,,-1.63% (inactive)
COC(=O)C1=C(C)NC(C)=C(C(=O)OCCN2CCN(C(c3ccccc3)c3ccccc3)CC2)C1c1cccc([N+](=O)[O-])c1 (stereo not given),6.68 µM (active),
O=C(O)[C@H](O)[C@@H](O)[C@H](O[C@@H]1O[C@H](CO)[C@H](O)[C@H](O)[C@H]1O)[C@H](O)CO,,0.0288% [at 30.7 µM] (inactive)
COC1=C(OC)C(=O)C(CCCCCCCCCCO)=C(C)C1=O,10.6 µM (active),
[Cl][Pt-2]([Cl])([Cl])[Cl],,-6.9% [at 95.1 µM] (inactive)
CC(C)(C)c1ccc(C(O)CCCN2CCC(C(O)(c3ccccc3)c3ccccc3)CC2)cc1 (stereo not given),9.44 µM (active),
CCCCC(CC)CN1CN(CC(CC)CCCC)CC(C)(N)C1 (stereo not given),8.04 µM (active),
CCO[C@@H]1O[C@H](C(COCc2ccccc2)OCc2ccccc2)[C@H](OCc2ccccc2)[C@H]1O (stereo not given in full),14.3 µM (active),
Cc1c2ccccc2c(C)c2c1ccc1ccccc12,21.5 µM (active) and 4.33 µM (active),
CC/C=C\CCCCCO,,-0.777% (inactive)
O=C1c2ccccc2C(=O)N1SC1CCCCC1,17.2 µM (active) and 4.33 µM (active),
COC(=O)c1ccccc1C,,7.29% (inactive)
